# Rows were chosen to be rich in hits. Some 4.7% of all compounds tested hit in one or more screens of this group.
# DRD3 agonist: activates the human D3 dopamine receptor | P35462 | D3R DiscoveRx beta-arrestin cells, luminescence, 90 min | max activation, % | 410,000 compounds, 0.58% hits | AID 652048; in the data active = max activation above about 30%; note: 0% is about no effect
# Target sequence (P35462 whole entry, looked up): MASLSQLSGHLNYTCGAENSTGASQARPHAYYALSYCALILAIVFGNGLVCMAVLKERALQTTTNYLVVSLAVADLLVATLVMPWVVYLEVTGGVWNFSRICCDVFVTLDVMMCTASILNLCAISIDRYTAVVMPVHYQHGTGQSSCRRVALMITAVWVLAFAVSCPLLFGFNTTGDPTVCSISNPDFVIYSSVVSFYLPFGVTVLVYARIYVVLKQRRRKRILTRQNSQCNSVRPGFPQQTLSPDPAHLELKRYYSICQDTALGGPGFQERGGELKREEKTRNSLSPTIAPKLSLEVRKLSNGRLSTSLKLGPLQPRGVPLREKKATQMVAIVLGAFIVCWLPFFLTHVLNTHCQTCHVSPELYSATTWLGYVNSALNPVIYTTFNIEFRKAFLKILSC
#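 Cells at 1500/well, incubated overnight, then treated with pinned compounds (dopamine as control) for 90 min at 37 degrees C. DiscoveRx reagent added for 30 - 60 minutes at room temperature; luminescence read.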
# ATXN viability: cell viability loss in ATXN counter-screen. 400,000 compounds, 0.49% hits. Potency, µM (doses to about 56.7 µM), most hits filed as cytotoxic. S2 cells (HEK-293 line with an ATXN2-luciferase reporter) viability, CellTiter-Fluor protease fluorescence, 24 h; note: potency is the fitted concentration of half-maximal effect; nearly all actives have a fitted effect of over 40% in size
# ATXN2 expr inh: reduces ATXN2 reporter expression in HEK-293 cells; HEK-293 ATXN2-luciferase reporter, luminescence, 24 h; Potency, µM (highest dose often 57 µM), without a hit: at the top dose activity change, negative = inhibition, usual class: inhibitors; 360,000 compounds, 0.72% hits; note: potency is the fitted concentration of half-maximal effect; % is set by controls: 0 for no effect and ±100 for the full control effect; nearly all actives have a fitted effect of over 55% in size
#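 ATXN2-luciferase reporter cells (luciferase flanked by upstream and downstream ATXN2 gene portions) were treated 24 h at 37 °C with compounds at up to 57 uM. SteadyGlo luminescence gave expression; GF-AFC fluorescence gave viability.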
# TGFb SMAD3 inh: blocks TGF-b signaling; HepG2 CAGA-GFP TGF-b/SMAD3 reporter, GFP fluorescence, 18 h; TGF-beta stimulated, 500 pg/mL final; Potency, µM (highest dose often 46.1 µM), inactives show top-dose activity, negative = inhibition, hits mostly inhibitors; 410,000 compounds, 1.2% hits; note: potency is the fitted concentration of half-maximal effect; % is set by controls: 0 for no effect and ±100 for the full control effect; nearly all actives have a fitted effect of over 65% in size
#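 Cell-based qHTS in HEPG2 carrying a CAGA-GFP Smad reporter; compounds added before 500 pg/mL final TGF-beta, 18 h incubation at 37 degrees C, GFP fluorescence quantified per cell by imaging cytometry.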
# HepG2 viability: kills HepG2 cells in TGF-b inhibitor counter-screen; Potency, µM (top dose mostly 46.1 µM), for the others: at the top dose activity change, negative = cytotoxicity, actives largely listed as cytotoxic; 410,000 compounds, 0.76% hits; HepG2 CAGA-GFP viability, ATP luminescence, 18 h; AID 588856; note: potency is the fitted concentration of half-maximal effect
#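 CellTiter-Glo luminescence gave cytotoxicity after 18 hours at 37 degrees C. The cells were HepG2 CAGA-GFP in 1% FBS DMEM, stimulated with 500 pg/mL TGF-beta after compound addition. %Activity was normalised to no-cell wells (complete cell-killing) and DMSO (no toxicity), and curves were fitted and classified.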
# D3 antag: antagonists of human D3 dopamine receptor; P35462; D3R cells, DiscoveRx beta-arrestin luminescence, antagonist mode; stronger effect = lower value; max response, negative = inhibition, %; 360,000 compounds, 2.5% hits; in the data active = max response below about -50%; inconclusive = no clear call, values can overlap the other calls; note: % is set by controls: 0 for no effect and ±100 for the full control effect
#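 Cells expressing the human receptor were seeded at 1500 cells/well, incubated overnight at 37 degrees C in 5% CO2, then exposed to library compounds with dopamine controls for 90 minutes at 37 degrees C before luminescent detection.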
# * hit, by the source's call; i = inactive; ? = inconclusive; / = no result shown; ! = not confirmed by another sample. Unless noted, calls come from the whole dose curve; as a rule, active = well fitted curve in the direction sought with a large enough effect; inconclusive = small, poorly fitted or top-dose-only effect, or another doubt; inactive = no such curve, though single readings can be large; an effect the other way counts as inactive or inconclusive.
SMILES,DRD3 agonist,ATXN viability,ATXN2 expr inh,TGFb SMAD3 inh,HepG2 viability,D3 antag
CNC(=O)c1cc(Oc2ccc(NC(=O)Nc3ccc(Cl)c(C(F)(F)F)c3)cc2)ccn1,0,16µM*,18µM*!,?,16µM*!,-58*
COc1ccc(CN2C[C@H](Sc3nc4ccccc4[nH]3)C[C@H]2C(=O)N(C)C)c2ccccc12,/,i,/,/,/,/
CN1CCCN=C1/C=C/c1cccs1,0,i,-3%,1%,6%,-58*
CCCCC/C=C/C1=CC(=O)C[C@H](c2ccc(OC)c(OC)c2)C1,3,?,22µM*,?,-18%,5
CN(Cc1ccccc1)C(=O)c1ccc(Nc2nc(C(N)COCc3ccccc3)cs2)nc1 (stereo unspecified),4,?,?,?,-35%,0
C=CCn1cc(-c2ccc(Cl)cc2)cc(C#N)c1=O,5,i,0%,17%,-15%,0
O=C(NCCc1ccc(F)cc1)Nc1ccc([N+](=O)[O-])cc1,-12,i,-6%,?,-49%,-21
COc1ccc(OC)c(CN2CCN(CCCc3ccccc3)C(CCO)C2)c1 (stereo unspecified),-26,i,-25%,-8%,-34%,-87*
COc1ccccc1N1CCN(C(=O)CSc2nc3ccccc3nc2Cc2ccc(F)cc2)CC1,3,i,11%,4%,0%,/
Cc1ccccc1NS(=O)(=O)c1ccc(C(=O)NCC(c2ccco2)N(C)C)cc1 (stereo unspecified),-14,i,-13%,-12%,-7%,-57*
CC(C)N(c1ccccc1)c1ccc(NC(=S)NCCN(C)C)cc1,-13,i,?,-24%,-13%,-73*
COc1cc(=O)n2c(c1C(=O)N(C)Cc1nonc1C)CCN(Cc1ccc(C)cc1C)CC2,/,i,/,/,/,/
CCCCCCCC[N+](C)(C)CCCCCCCC,7,i,/,/,/,/
O=C(Nc1ccc(S(=O)(=O)NCc2cccnc2)cc1)c1ccccc1Cl,-8,i,-12%,-8%,2%,-83*
COc1ccc(CNC(=O)CN2C(=O)c3ccccc3C2=O)cc1,3,i,/,-1%,-1%,1
Cc1ccccc1CS(=O)(=O)c1nnc([C@H](Cc2ccccc2)NC(=O)OC(C)(C)C)o1,-31,/,?,?,-102%,-53*
O=[N+]([O-])c1ccc(COc2ccc(-c3[nH]ncc3-c3ccc(Cl)cc3)c(O)c2)cc1,-4,?,?,?,-87%,-2
O=S(=O)(NCCc1csc(-c2ccc(F)cc2)n1)c1ccc(Cl)cc1,-17,?,16µM*,?,-24%,/
CCN(CC)c1nc2ccccc2nc1C(=O)Nc1cc(OC)c(OC)c(OC)c1,4,?,-15%,22%,-13%,/
Cc1occc1C(=O)NCCN1Cc2ccccc2OC(c2ccccc2F)C1 (stereo unspecified),/,i,/,/,/,/
O=C(c1ccc2c(c1)N(Cc1ccccc1F)C(=O)c1ccccc1S2(=O)=O)N1CCCCCC1,-11,i,-24%,-4%,3%,/
COC(=O)CCNC(=O)NC(CCC(C)C)c1c(-n2cccc2)sc2c1CCN(C)C2 (stereo unspecified),-16,/,/,-18%,-2%,/
CN(N=O)c1ccc(/C=C/c2ccnc3ccccc23)cc1,/,/,/,-5%,-29%,/
Nc1ncnc2c1c(-c1ccc(Oc3ccccc3)cc1)cn2C1CCCC1,22,?,-34%,22µM*,-70%,36
CCNC(=S)N/N=C(\C)c1ccc2ccccc2c1OC(F)F,30*,?,?,?,-13%,-5
SMILES,DRD3 agonist,ATXN viability,ATXN2 expr inh,TGFb SMAD3 inh,HepG2 viability,D3 antag
O=c1n(-c2ccccc2)c(=O)n2n1CCCC2,42*,i,1%,0%,-14%,?
O=C1ON=C(c2ccccc2)/C1=C/c1ccc(OS(=O)(=O)c2ccccc2)cc1,-2,i,17%,-7%,-4%,15
O=C(Cn1ncc2c3ccccc3n(Cc3ccccc3F)c2c1=O)NCc1ccccc1Cl,-10,i,8%,-8%,-4%,/
CCN1/C(=C/c2ccc3cccc(C)c3[n+]2CC)Sc2ccccc21,-35,?,?,264%,14µM*,-18
O=C(COC(=O)c1cc(=O)[nH]c2ccccc12)NC1CCCC1,-5,i,10%,0%,-2%,-7
CCCCCCCCN1C(=O)[C@H](CC(=O)NCc2cccc(C(F)(F)F)c2)C[C@@]2(C(=O)OCC)CCC=C12,-7,/,/,/,/,14
CCOc1ccc(NS(=O)(=O)c2c(C)nc3sc(CC)nn3c2=O)cc1,0,i,6%,?,-32%,-53*
COc1ccc(NC(=S)/N=C(\N)Nc2nc(C)c3ccc(C)cc3n2)cc1,4,16µM*,?,-4%,-14%,49
CC1CCN(CCOc2ccc(Cl)c(Cl)c2)CC1,1,i,-8%,?,-21%,-51*
CCOC(=O)CN(C(=O)CSc1nnc(C)n1-c1ccccc1)c1ccccc1,-1,i,1%,0%,-17%,12
Cc1ccc(O/C=C2/Nn3c(nnc3-c3cc(-c4ccccc4)n[nH]3)S2)cc1,/,/,/,7%,2%,/
Cc1cccc2c1Sc1ccc(Cl)cc1CC2N1CCNCC1 (stereo unspecified),-17,16µM*,?,?,-156%,-53*
COC(=O)c1c(-c2ccc(SC)cc2)sc2ccccc12,56*,i,56%,-26%,-24%,42
CC(C)NC(=O)Nc1ccc2c(c1)C(=O)N([C@H](C)CO)C[C@H](C)[C@@H](CN(C)Cc1ccc(C(F)(F)F)cc1)OCCCC[C@H](C)O2,-3,/,?,16µM*,-36%,19

# Screens: PubChem BioAssay, National Center for Advancing Translational Sciences (NCATS)
